# Assay outcomes: PubChem BioAssay, National Center for Advancing Translational Sciences (NCATS)
# HCV inh: qHTS Assay for Inhibitors of Hepatitis C Virus (HCV); Potency, µM (doses to about 41.8 µM), for the others: at the highest dose activity change, negative = inhibition, actives largely listed as inhibitors; 340,000 compounds, 3.4% hits; Huh7.5.1 HCVcc-Cre infection, luciferase reporter, 44 h; also: potency is read from the fitted curve at half-maximal effect; % is scaled to controls: 0 for no effect and ±100 for the full control effect
#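 Reporter virus HCVcc-Cre (~0.5 moi) infects cells exposed to compound; seeding density 1,000 cells/well with 4 h settling beforehand. Luminescence, 15 sec read, taken 44 h post-infection following a 15 min RT substrate incubation.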
# Shiga inhibitor: A qHTS for Small Molecule Inhibitors of Shiga Toxin | AID 2315, 2010 | 290,000 compounds, 9.2% hits | inhibition, % at 38.7 µM | Vero cells, Shiga toxin protein synthesis inhibition reporter; in the data active = inhibition mostly above about 28%, no sharp cut-off; inactive = mostly below about 43%; also: 0% is about no effect
# Pf growth 48h: Primary qHTS for delayed death inhibitors of the malarial parasite plastid, 48 hour incubation; P. falciparum luciferase growth in erythrocytes, 48 h; Potency, µM (top dose mostly 28.7 µM), without a hit: at the top dose activity change, negative = inhibition, usual class: inhibitors; 310,000 compounds, 5.9% hits; also: potency is read from the fitted curve at half-maximal effect; % is scaled to controls: 0 for no effect and ±100 for the full control effect
#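 Luminescence readout; reporter = integrated firefly luciferase in P. falciparum. RBC culture at 2% hematocrit, 0.1% parasitemia final, 37 C/5% CO2; decreased signal taken as growth inhibition.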
# HCMV inh: qHTS Assay for inhibitors of the human cytomegalovirus (HCMV) | HFF cells, HCMV-luciferase reporter, 72 h; active compounds read low | activity change, negative = inhibition, % at 57.5 µM | 410,000 compounds, 4.5% hits; in the data active = activity change below about -60%; inconclusive = no clear call, values can overlap the other calls; inactive = above about -39%; also: % is scaled to controls: 0 for no effect and ±100 for the full control effect
#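 Inhibition of viral replication was scored as loss of reporter luminescence in HFFs infected with HCMV-luciferase (MOI 1 PFU/cell) for 72 h; compounds tested at 2 doses, normalized to buffer and Salinomycin controls.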
# Pf growth 96h: Primary qHTS for delayed death inhibitors of the malarial parasite plastid, 96 hour incubation; P. falciparum luciferase reporter growth, 96 h; Potency, µM (doses to about 28.7 µM), inactives show top-dose activity change, negative = inhibition, hits mostly inhibitors; 320,000 compounds, 6.9% hits; AID 504834, 2011; also: potency is read from the fitted curve at half-maximal effect; % is scaled to controls: 0 for no effect and ±100 for the full control effect
#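 Compounds incubated with erythrocytes infected by luciferase-expressing P. falciparum (2% hematocrit, 0.05% parasitemia final) for 96 hours, 37 C in 5% CO2. Growth inhibition scored as decreased luciferase luminescence.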
# Cycloheximide cs: Cycloheximide Counterscreen for Small Molecule Inhibitors of Shiga Toxin; 300,000 compounds, 12% hits; AID 2314, 2010; max response, %; cell reporter, cycloheximide protein synthesis inhibition counterscreen; in the data active = max response mostly above about 13%, no sharp cut-off; inactive = mostly below about 14%; also: read at 38.3 µM for the half of the compounds with a filed dose; 0% is about no effect
# The depositor's hits bear a star; u = inconclusive; x = no result given; + = active, no number; [ ] = dose if it differs, or a comment. In the library only some 21% were active in any assay of this set; here they are far more common. Unless noted, calls follow the shape of the dose curve; as a rule, active = well fitted inhibition curve with a large enough effect; inconclusive = small, poorly fitted or top-dose-only effect, or another doubt; inactive = no such curve, though single readings can be large or run the other way.
SMILES,HCV inh,Shiga inhibitor,Pf growth 48h,HCMV inh,Pf growth 96h,Cycloheximide cs
NNC(=O)c1ccc(COc2cccc3cccnc23)cc1,-1%,75,-51%[5.75 µM],-14,4%,32*
COc1ccc(NC(=O)COC(=O)/C=C/c2cnc3ccccc3n2)cc1,19%,24,8%,0,1%,7
Cc1nn(CC(=O)NC2CCCCC2)c(C)c1[N+](=O)[O-],x,x,x,-17,x,x
Brc1cccc(-c2n[nH]c(-c3ccccc3)n2)c1,u,146*,236%,121,x,64*
O=C(c1noc2c1CCc1ccccc1-2)N1CCc2ccccc2C1,-20%,60*,7%,x,8%,28*
CN(CC(=O)Nc1ccc(S(=O)(=O)N2CCCC2)cc1)Cc1ccc(Cl)cc1,u,-3,u,-36,8.3µM*,2
Cc1ccc(S(=O)(=O)Nc2cccc(-c3cn4cccc(C)c4n3)c2)cc1,x,x,x,-14,x,x
Nc1ncnc2c1ncn2CCOCP(=O)(O)O,x,x,-9%,x,u,x
O=C(NCCc1ccccn1)c1cc(-c2cccc3ccccc23)nc2ccccc12,u,-17,u,u,u,-5
CCOc1ccc(Nc2nc(-c3sc(N)nc3C)cs2)cc1,u,14,u,68,50%,14*
CN(C)C(CNC(=O)c1cc(S(=O)(=O)N(C)c2ccccc2)ccc1Cl)c1ccccc1 (centres undefined),7.1µM*,-5,u,u,-18%,-2
Cc1ccc(C(=O)Nc2ccccc2-c2ccccc2)cc1[N+](=O)[O-],u,-17,7%,9,23%,-4
c1ccc(-c2n[nH]c3c2CCC3)cc1,13µM*,-25,-3%,-16,45%,-1
Cc1c(C(=O)N2CCCC2)oc2c1-c1nn(CC(=O)NCc3cccc(Br)c3)cc1CC2,x,x,x,-27,x,x
COc1cc(Nc2ccn3nc(-c4ccccc4Cl)cc3n2)cc(OC)c1OC,x,x,x,46,x,x
Cc1cc(Cl)ccc1NS(=O)(=O)c1ccc2c(c1)CCN2S(C)(=O)=O,x,x,x,-2,x,x
C/C(=N\NC(=O)c1nn(C)cc1Cl)c1ccncc1,3%,46*,19%,-11,7%,31*
Cc1cc(C)nc(NS(=O)(=O)c2ccc(Br)s2)c1,-17%,12,x,41,u,7
O=C(N/N=C/c1ccccc1)c1ccc(-c2ccccc2)cc1,-1%,x,12%,-11,69%,7
COc1ccc(NC(=O)Nc2ccccc2SC)cc1,-4%,105*,239%,9,5.9µM*,30*
CCOc1ccc(C(=O)Nc2cc(C)on2)cc1OCC,u,-3,12µM*,53,-5%,5
COc1cc(CNCCO)cc(Cl)c1OCc1ccc(Cl)cc1Cl,u,-3,10µM*,-5,-2%,-1
COc1cc(Cl)c(NC(=O)CN2C(=O)c3cccnc3Sc3ccccc32)c(OC)c1,x,x,x,-16,x,x
CCOC(=O)c1nc(C)nc(Sc2n[nH]c(-c3ccc(C(C)(C)C)cc3)n2)c1C,-28%,13,u,48,83%,8
O=C(Cn1c(=O)oc2ccccc21)N1CCN(c2ccccc2)CC1,18%,-4,13%,11,13µM*,-1
SMILES,HCV inh,Shiga inhibitor,Pf growth 48h,HCMV inh,Pf growth 96h,Cycloheximide cs
CCCCNc1cccc2c1S(=O)(=O)N[C@H](C)CO2,x,x,x,50,x,x
Cc1cccc(C)c1OCc1cc(C(=O)N2CCCC2c2nonc2C)no1 (centres undefined),u,18,u,-23,-2%,41
CC(C)(C)c1ccc(CSc2nc(N)cc(=O)[nH]2)cc1,u,41*,41%,x,48%,39*
CC(C)CC(OC(=O)c1cccs1)C(=O)NCc1ccco1 (centres undefined),4%,-3,13µM*,0,-8%,-1
COCCCNC(=O)c1sc2nc(C)c(C(=O)Nc3ccc(Cl)cc3)c(-c3ccc(Br)cc3)c2c1N,x,x,x,-76*,x,x
COc1ccc(/C=C/c2c([N+](=O)[O-])c(=O)n(C)c(=O)n2C)cc1,2%,-10,u,10,13µM*,1
